In PubChem BioAssay (Tox21):
Results filed as inconclusive are left out. A number with no mark means an inactive call. The source made the active and inactive calls. Calls come from the whole dose curve.

target: Acetylcholinesterase (Homo sapiens) (UniProt P22303); assay: Acetylcholinesterase (AChE) small molecule antagonists: fluorescence cell-based qHTS assay (AID 1347398); conditions: SH-SY5Y cells; Potency: AChE activity; outcome: AChE activity; series mostly up to 115 µM; activity change, negative = inhibition: at the top concentration; note: nearly all actives have a fitted effect of over 50% in size
Sequence (P22303 whole entry, looked up): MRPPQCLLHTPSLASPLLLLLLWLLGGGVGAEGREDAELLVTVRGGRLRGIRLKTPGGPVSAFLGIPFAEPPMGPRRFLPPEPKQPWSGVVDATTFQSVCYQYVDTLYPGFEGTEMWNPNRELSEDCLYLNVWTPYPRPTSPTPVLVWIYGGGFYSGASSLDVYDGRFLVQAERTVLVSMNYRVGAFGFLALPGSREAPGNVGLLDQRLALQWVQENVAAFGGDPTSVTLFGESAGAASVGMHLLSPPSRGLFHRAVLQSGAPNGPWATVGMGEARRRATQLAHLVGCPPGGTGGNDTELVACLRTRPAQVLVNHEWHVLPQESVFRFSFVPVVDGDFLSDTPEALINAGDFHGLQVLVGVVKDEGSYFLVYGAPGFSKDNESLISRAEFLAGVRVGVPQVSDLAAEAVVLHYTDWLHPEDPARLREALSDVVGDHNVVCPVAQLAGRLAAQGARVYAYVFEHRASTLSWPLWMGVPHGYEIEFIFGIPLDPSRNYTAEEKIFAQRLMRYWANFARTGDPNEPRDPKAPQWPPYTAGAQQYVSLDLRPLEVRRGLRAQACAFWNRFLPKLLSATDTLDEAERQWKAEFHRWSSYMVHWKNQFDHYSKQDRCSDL
Excerpt: National Center for Advancing Translational Sciences [NCATS]
Division of Preclinical Innovation [DPI]
U.S. Environmental Protection Agency [EPA]
National Institutes of Environmental Health Sciences [NIEHS]
National Toxicology Program [NTP]
U.S. Food and Drug Administration [FDA]
Acetylcholinesterase (AChE) is the primary cholinesterase in the body that hydrolyzes a key neurotransmitter, acetylcholine. Inhibition of AChE activity can lead to neurotoxicity. Known inhibitors of AChE include organophosphorous pesticides (OP), chemical warfare agents, drugs, and various phytochemicals.
A homogenous cell-based assay using Amplitetrade mark Fluorimetric Acetylcholinesterase Assay Kit *Green Fluorescence* (AAT Bioquest, Sunnyvale, CA) was used to evaluate the chemicals in the Tox21 10K library that inhibit AChE activity. The assay uses Thiolite Green to quantify the thiocholine produced from the hydrolysis of acetylthiocholine by AChE from the SH-SY5Y cells. AChE can hydrolyze acetylthiocholine to create thiocholine. Thiolite Green is fluorescent when reacting with thiocholine. It has spectral properties similar to those of fluorescein. The fluorescence intensity of Thiolite Green is used to measure AChE activity. Its signal can be easily read by a fluorescence microplate reader at Ex/Em = 490/520 nm.
Tox21 Assay Protocol Summary:
For cell-based AChE assay, 2,000 SH-SY5Y cells in 4 uL/well were dispensed into black, clear-bottom 1536-well plates using a Multidrop Combi (Thermo Scientific) dispenser. The assay plates were incubated overnight at 37 C to allow cells to attach to the wells, followed by the transfer of 23 nL compound or DMSO (vehicle control) by a Pintool station (Wako Automation, CA). The plates were incubated for 30 min at 37 C and 5% CO2, followed by the addition of 4 uL of detection cocktail solution (ThioliteGreen, acetylthiocholine) into each well using Flying Reagent Dispenser (Beckman Coulter, CA) and then following 40 min incubation at room temperature. Fluorescent intensity (Ex/Em = 490/520 nm) was measured using an Envision plate reader (PerkinElmer, MA).
% is set by controls: 0 for no effect and ±100 for the full control effect; potency is the fitted concentration of half-maximal effect.

SMILES	activity change, negative = inhibition	Potency
CC1CC(=O)CC(C)(C)C1 (stereo not given)	3.64%	–
CCCCCCC(O)CO (stereo not given)	2.73%	–
C=CC(=O)NC(C)(C)C	1.7%	–
CCCCCCC#CC(=O)OC	0.744%	–
CCNc1nc(NC(C)CC)nc(OC)n1 (stereo not given)	-1.16%	–
Nc1ccc(S(=O)(=O)Nc2ccccc2)cc1	2.49% [at 53.7 µM]	–
O=[Si]=O	7.11%	–
COC(=O)CCSCCC(=O)OC	-1.79%	–
CC(C)C(=O)OCC(C)(C)C(O)C(C)C (stereo not given)	-3.81%	–
O=C(c1ccccc1)C1CCCCC1	1.78%	–
CN(C)CCOc1ccccc1Cc1ccccc1	-15.8% [at 53.7 µM]	–
CCCCCCCCc1ccc(Nc2ccc(CCCCCCCC)cc2)cc1	-4.93% [at 53.7 µM]	–
CCOCC(C)O (stereo not given)	1.7%	–
CCOC(=O)c1nc(C(Cl)(Cl)Cl)n(-c2ccc(Cl)cc2Cl)n1	-18%	–
COc1cc(C(=O)NC2CCN(C)CC2)ccc1Nc1ncc2c(n1)N(C1CCCC1)CC(F)(F)C(=O)N2C	–	11.6 µM (active)
FC(F)(F)C(F)(F)C(F)(F)C(F)(F)C(F)(F)C(F)(F)C(F)(F)C(F)(F)Br	8.7% [at 53.7 µM]	–
CC(C)(COC(=O)c1ccccc1)COC(=O)c1ccccc1	-1.7%	–
CCCCNCCCC	2.04%	–
CNC(=O)c1cnn(-c2nc(N)c3ncn([C@@H]4O[C@H](CO)[C@@H](O)[C@H]4O)c3n2)c1	-1.2% [at 53.7 µM]	–
O=C(OCCN1CCOCC1)c1cccnc1Nc1cccc(C(F)(F)F)c1	-6.21% [at 53.7 µM]	–

SMILES	activity change, negative = inhibition	Potency
CCC(=O)OCc1ccc(OC)cc1	5.06%	–
N#Cc1ccc(C/C(=N/NC(=O)Nc2ccc(OC(F)(F)F)cc2)c2cccc(C(F)(F)F)c2)cc1	-0.907%	–
COC(=O)c1cc(Cl)ccc1[N+](=O)[O-]	-14.8%	–
C1=COCCC1	4.67%	–
CCN(CC)CCc1nc(-c2ccccc2)no1	6.39% [at 53.7 µM]	–
Cc1cc(C)cc([N+](=O)[O-])c1	4.93%	–
C=CCOc1nc(OCC=C)nc(OCC=C)n1	-6.89%	–
COC(=O)c1ccc(NC(C)=O)cc1OC	0.0149% [at 53.7 µM]	–
S=C([S-])NCCNC(=S)[S-].[Mn+2]	–	39.9 µM (active)
CC(=O)OCC(=O)[C@@]1(O)CC[C@H]2[C@@H]3CCC4=CC(=O)C=C[C@]4(C)[C@@]3(F)[C@@H](O)C[C@@]21C	-10.1% [at 53.7 µM]	–
O=C(C1CCCCC1)N1CC(=O)N2CCCc3ccccc3C2C1 (stereo not given)	-0.473% [at 53.7 µM]	–
CCC(CC)C(C)CCOC(C)=O (stereo not given)	3.42%	–
O=CCCc1ccccc1	-2.59%	–
O=CN1CCCCC1	-1.25%	–
C=C(C)C(=O)OCCCCCCCCCCOC(=O)C(=C)C	-0.874%	–
Cc1ccc(S)cc1	-3.25%	–
CC(=O)Nc1ccc(S(=O)(=O)Nc2cc(C)on2)cc1	10.3% [at 53.7 µM]	–
CC1(C)S[C@@H]2[C@H](N=CN3CCCCCC3)C(=O)N2[C@H]1C(=O)O	-6.11% [at 53.7 µM]	–
C=CCc1ccccc1OCC(O)CNC(C)C (stereo not given)	-1.09% [at 53.7 µM]	–
C(=C\c1ccccc1)/c1ccccc1	2.01%	–
